The panel holds about 83,000 compounds, 20% with a hit somewhere; the sample as a whole holds those more often.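 The endpoint reported here, percent growth, reads 100 for growth as untreated, 0 for no net growth and -100 for all cells dead.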 Active and inactive are the calls of the source. How the source made its calls: active means growth percent below 10; inactive means the rest.
Each compound was assayed on MDA-MB-468 breast (assay: NCI-60 one-dose screen, 48 h (100 = growth as untreated, 0 = no growth, -100 = all killed)). Settings: 10 µM unless noted.
`COc1ccc(C2CC(c3ccccc3)=Nc3ccccc3S2)cc1` (stereo not given) was tested, and the growth was 102% (inactive). For `COc1cc2ncnc(Oc3ccc(NC(=O)Nc4ccc(CN5CCOCC5)c(C(F)(F)F)c4)c4ccccc34)c2cc1OC`, the growth was -12.3% (active). For `Cc1cc(Nc2ccc(C)c(Cl)c2)n2nc(C(F)(F)F)nc2n1`, the growth was 36.5% (inactive). In the case of `Cc1cc(N(CCCNc2ccnc3cc(Cl)ccc23)Cc2cccs2)nc(Cl)n1`, the growth is reported as 1.63% (active). `CCCCCCCCCCCC(=O)OC(C)C(=O)Nc1ccccc1` (stereo not given) was tested, and the growth was 111% (inactive). In the case of `Oc1ccc(Cc2ccc(O)c3ncccc23)c2cccnc12`, the growth is reported as -16% (active). In the case of `O=C1/C=C/[C@@H](O)[C@@H]2C[C@@H](O)C[C@H]2/C=C/CCC[C@@H](C(F)(F)F)O1`, the growth is reported as -40.7% (active). For `CCCCCc1ccc(S(=O)(=O)Nc2cc(-c3csc(NC(=O)CN4CCN(C)CC4)n3)ccc2OC)cc1`, the growth was 35.2% (inactive). With `C=C(NC(=O)C(=C)NC(=O)c1csc(C2=NC3c4csc(n4)C4NC(=O)c5csc(n5)C(C(C)(O)C(C)O)NC(=O)C5CSC(=N5)C(=CC)NC(=O)C(C(C)O)NC(=O)c5csc(n5)C3(CC2)NC(=O)C(C)NC(=O)C(=C)NC(=O)C(C)NC(=O)C(C(C)CC)NC2C=Cc3c(C(C)O)cc(nc3C2O)C(=O)OC4C)n1)C(N)=O` (stereo not given) the growth was -55.6% (active). In the case of `Cc1cc(NC(=O)CNc2nc(Oc3ccc(F)cc3)nc(-c3ccc(F)cc3)n2)ccc1Cl`, the growth is reported as 92.5% (inactive). In the case of `O=C(COc1ccc(/C=C2\Cc3ccccc3C2=O)cc1)c1ccc(Cl)cc1`, the growth is reported as 111% (inactive). For `O=[N+]([O-])c1ccc(N=Nc2ccc(O)c3ccccc23)cc1`, the growth was 26.7% (inactive). `CCOC(=O)C1=C(C)NC(=O)NC1c1c(Cl)n(-c2ccccc2)c2ccccc12` (stereo not given) was tested, and the growth was 58.3% (inactive). For `Cc1nn2c(-c3nc4cc(Cl)c(Cl)cc4[nH]3)c(-c3ccc(F)cc3)nc2s1`, the growth was 8.3% (active). With `Fc1ccc(COc2ccc(Nc3ncnc4sc5c(c34)CCCC5)cc2)cc1` the growth was 93.9% (inactive). `Cc1cc(-c2ccccc2)on1` was tested, and the growth was 109% (inactive). In the case of `CN1CCN(CCC=C2c3ccccc3Sc3ccc(S(=O)(=O)N(C)C)cc32)CC1`, the growth is reported as 21.1% (inactive). In the case of `COc1ccc(-c2nc(SC(C)C)nc(NNC(N)=O)c2C#N)cc1`, the growth is reported as 80.5% (inactive). In the case of `COc1cc(-c2cc(-c3nc4ccc(F)cc4[nH]3)[nH]n2)cc(OC)c1OC`, the growth is reported as 16.6% (inactive). With `CC1(C)CC[C@]2(C(=O)O)CC[C@]3(C)C(=CC[C@@H]4[C@@]5(C)C/C(=C/O)C(=O)C(C)(C)[C@@H]5CC[C@]43C)[C@@H]2C1` the growth was 77.3% (inactive). `COC(=O)C(CCC(=O)CCl)N1C(=O)c2ccccc2C1=O` (stereo not given) was tested, and the growth was 32.1% (inactive). With `Cc1ccc(S(=O)(=O)N2CCc3ccccc3CC2)cc1` the growth was -4.8% (active). With `O=C1/C(=C\C(Cl)=C/c2ccc([N+](=O)[O-])cc2)SC(=S)N1CCc1ccc(O)cc1` the growth was -84.7% (active). For `NC(=O)c1noc(C(=O)c2ccccc2)c1N`, the growth was 95.5% (inactive). For `CCOC(=O)NCCCC(=O)NCCc1ccccc1`, the growth was 105% (inactive). With `CCCCCCCCc1ccc(OCCOCC[N+](C)(C)CC)cc1` (tested in a mixture with another compound) the growth was -11.3% (active). For `O=C(N/N=C/c1cccnc1)c1ccccc1Nc1cccc(C(F)(F)F)c1`, the growth was 74.5% (inactive). In the case of `CCN1C(=O)N(CC)C2C1NC(=S)N2/N=C/c1ccc(OC)cc1` (stereo not given), the growth is reported as 26.8% (inactive). `N#Cc1ccc(OC(=O)Nc2cc(Cl)cc(Cl)c2)cc1` was tested, and the growth was -16.4% [100 µM] (active). With `COc1ccccc1NC(=O)Cn1cc(CN2CCN(c3ccnc4cc(Cl)ccc34)CC2)nn1` the growth was 80.8% (inactive). With `CC[C@H]1CN2CCc3cc(OC)c(OC)cc3C2C[C@@H]1CC1NCCc2cc(OC)c(OC)cc21` (stereo not given in full) the growth was -59.5% (active). For `CCN(CC)C(=O)c1cccnc1`, the growth was 109% (inactive). For `O=c1nc(-c2ccccc2)c2cc(-c3ccc(C(F)(F)F)nc3)ccc2[nH]1`, the growth was 104% (inactive). In the case of `CCCCN(CCCC)CCCn1c(=O)c2sc3ncccc3c2n2nnc(-c3ccccc3)c12`, the growth is reported as 109% (inactive). `S=C1SCC(c2ccccc2)S1` (stereo not given) was tested, and the growth was 99.6% (inactive). For `CC(=O)OCC(=O)O[C@@H]1C[C@]2(C(C)C)O[C@@]1(C)[C@@H]1CC[C@@H](C)[C@H]1[C@@H]2OC(=O)/C=C/c1ccccc1`, the growth was 83.7% (inactive). In the case of `CCN(CC)c1ccc(C2=NN(C(C)=O)C(c3cc(OC)c(OC)c(OC)c3)C2)cc1` (stereo not given), the growth is reported as 17% (inactive). For `Cc1nn(-c2ccccc2)c(N)c1N=C1NC(=O)/C(=C/c2ccc(Br)cc2)S1`, the growth was 86.6% (inactive). For `c1ccc(-c2cc(-c3cc(-c4ccccc4)on3)no2)cc1`, the growth was 84.9% (inactive). For `CCCCCc1c(C)[nH]c(/C=C2\N=C(c3ccc[nH]3)C=C2Oc2ccccc2)c1C`, the growth was -59.3% [100 µM] (active).

Reference: PubChem BioAssay (NCI)
